# In the library only some 18% were active in any assay of this set; here they are far more common.
# IL1B secr inh: blocks inflammasome-driven IL-1 beta release. THP-1 LPS/ATP IL-1B secretion, AlphaLISA, 16 h; hits give low values. activity change, % at 57.5 µM. hit rate 4.7% among 360,000. AID 743279; in the data active = activity change below about -50%; inconclusive = mostly about -30% to -49%
#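 Secreted IL-1B measured by AlphaLISA bead assay after 16 h compound exposure of THP-1 cells; compounds (final up to 57.5 uM) added 1 h before LPS (250 ng/mL) and ATP (1.25 mM) stimulation; lower signal means less secretion.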
# RORgamma inh: ROR gamma (mouse) transcription inhibition; P51450; Drosophila S2 Gal4-RORgamma UAS-luciferase reporter, 20 h; Potency, µM (series often up to 53.6 µM), without a hit: top-dose activity change, negative = inhibition, actives largely listed as inhibitors; hit rate 5.4% among 310,000; note: potency is the fitted concentration of half-maximal effect; nearly all actives have a fitted effect of over 60% in size
# Target sequence (P51450 whole entry, looked up, the tested form may be a part): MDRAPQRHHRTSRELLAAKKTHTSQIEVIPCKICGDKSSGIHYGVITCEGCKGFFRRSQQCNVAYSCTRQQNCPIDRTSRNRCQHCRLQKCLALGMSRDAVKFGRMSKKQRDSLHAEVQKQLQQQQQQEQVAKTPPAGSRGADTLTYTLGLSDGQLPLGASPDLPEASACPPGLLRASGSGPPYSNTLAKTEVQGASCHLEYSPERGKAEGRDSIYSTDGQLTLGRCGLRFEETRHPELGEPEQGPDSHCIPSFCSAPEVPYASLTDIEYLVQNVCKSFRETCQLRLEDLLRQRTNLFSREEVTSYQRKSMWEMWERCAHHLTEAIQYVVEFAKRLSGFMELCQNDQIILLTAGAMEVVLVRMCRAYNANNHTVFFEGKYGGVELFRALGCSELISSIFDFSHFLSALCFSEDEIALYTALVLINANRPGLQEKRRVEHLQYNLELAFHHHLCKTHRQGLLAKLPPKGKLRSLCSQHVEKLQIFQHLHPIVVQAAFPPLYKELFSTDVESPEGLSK
#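 Compounds are pin-transferred onto Drosophila Schneider cells expressing a copper-inducible Gal4–ROR gamma transactivation domain fusion. After 1 hr, copper sulfate is added to 700 uM final; luciferase is read 20 hr later.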
# LDHA inh: LDHA (human) enzyme inhibition; hit rate 0.15% among 480,000; P00338; purified LDHA, NADH/diaphorase-resazurin fluorescence; hits give low values; activity change, % (values are at about 110 or 230 µM); in the data active = activity change below about -30%; inconclusive = mostly about -25% to -30%;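 note: plate controls were DMSO wells for no effect and wells without enzyme for full effect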
#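 Human LDH5 at 2 nM final in Tris HCl pH 7.4 with 0.06 mM NADH and 0.2 mM pyruvate, reacted 5 minutes at room temperature. Remaining NADH coupled via diaphorase/resazurin; resorufin fluorescence read at 0 and 20 minutes, normalized to enzyme-free and DMSO wells.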
# TDP1 cell CPT: DT40-hTDP1 cell growth loss with CPT; chicken DT40 Tdp1-/-;hTDP1 cells + 20 nM CPT, ATP luminescence, 48 h; Potency, µM (titrated, usually from 46.2 µM), for inactives: at the top dose activity change, negative = growth inhibition, actives largely listed as inhibitors; hit rate 12% among 420,000; AID 686979; note: potency is the fitted concentration of half-maximal effect; nearly all actives have a fitted effect of over 55% in size
#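 Cell growth measured by CellTiter-Glo luminescence after a minimum 48 h, 37 C compound exposure with 20 nM CPT in Tdp1-knockout DT40 cells stably expressing hTDP1, seeded 400/well; qHTS titration format.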
# DT40 TDP1 no CPT: qHTS for Inhibitors of human tyrosyl-DNA phosphodiesterase 1 (TDP1): qHTS in cells in absence of CPT | hit rate 15% among 420,000 | Potency, µM (series often up to 46.2 µM), without a hit: at the highest dose activity change, negative = growth inhibition, actives largely listed as inhibitors | DT40 Tdp1-/- hTDP1 cells, no CPT, ATP luminescence, 48 h; note: potency is the fitted concentration of half-maximal effect; nearly all actives have a fitted effect of over 55% in size
#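 Seeded 400 DT40-hTDP1 cells/well (vehicle DMSO, no 20 nM CPT); pinned compounds; ≥48 hr at 37 °C; CellTiter-Glo luminescence as viability measure.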
# Gal4-VP16 FLuc: inhibits Gal4-VP16 luciferase reporter, ROR gamma counter-screen | Drosophila S2 Gal4-VP16 UAS-luciferase, luminescence, 20 h | Potency, µM (top dose mostly 53.6 µM), for the others: at the highest dose activity, negative = inhibition, hits mostly inhibitors | hit rate 3.5% among 310,000;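 note: Gal4-VP16 expression switched on by copper sulfate through the metallothionein promoter; potency is the fitted concentration of half-maximal effect; nearly all actives have a fitted effect of over 50% in size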
# * hit, by the source's call; ? = inconclusive; nt = no result shown; [ ] = dose if it differs, or a comment. Unless noted, calls come from the whole dose curve; as a rule, active = well fitted curve in the direction sought with a large enough effect; inconclusive = small, poorly fitted or top-dose-only effect, or another doubt; inactive = no such curve, though single readings can be large; an effect the other way counts as inactive or inconclusive. Unless noted, % is set by controls: 0 for no effect and ±100 for the full control effect.
SMILES,IL1B secr inh,RORgamma inh,LDHA inh,TDP1 cell CPT,DT40 TDP1 no CPT,Gal4-VP16 FLuc
CC(=O)c1ccc(OCC(O)CNCc2ccc3c(c2)OCO3)cc1 (stereo not drawn),-7,1%,-4,-18%,-13%,7%
Cc1ccc(NC(=O)c2ccc(S(=O)(=O)N3CCOCC3)cc2)cc1,-7,5%,-9,10%,-5%,-1%
Cc1ccc(-c2nnc(NCc3nc4ccccc4[nH]3)c3ccccc23)cc1S(=O)(=O)N1CCCCC1,-3,-6%,-6,21µM*,16µM*,1%
COc1ccc(C)cc1NC(=O)CSc1nnc(-c2cc3cccc(OC)c3o2)n1N,63,?,-1,?,16µM*,?
CCOC(=O)c1cnc2ccccc2c1NCCc1ccc(OC)c(OC)c1,-14,-42%,3,16µM*,10µM*,-4%
CCN(Cc1ccccc1)S(=O)(=O)c1cc(C(=O)c2c(N)n(C)c(=O)n(C)c2=O)ccc1OC,-2,-5%,-8,?,29µM*,-4%
CN(CC(=O)NC(N)=O)CC1CCCCC1,nt,nt,5,nt,nt,nt
CC(C)(C)c1ccc(-c2noc(CCC(N)=O)n2)cc1,14,?,0,-21%,?,-17%
CCOc1cc(C(=O)Nc2ccc(-c3cn4cccnc4n3)cc2)cc(OCC)c1OCC,nt,nt,-5,12µM*,9.2µM*,nt
COc1cccc(/C=N/NC(=O)c2cccc([N+](=O)[O-])c2)c1OS(=O)(=O)c1ccccc1,-20,?,-6,?,16µM*,-5%
CCOC(=O)C1CCCN(C(=O)c2cc(S(=O)(=O)N3CCCCC3)ccc2Cl)C1 (stereo not drawn),-14,nt,-8,21µM*,21µM*,nt
OCC1(Cc2cccc(F)c2)CCN(Cc2ccc3cccc(F)c3n2)CC1,-72*,14%,2,?,?,-5%
COc1ccc2c(c1)OC[C@H]1[C@H]2N2C(=O)c3cc(F)ccc3NC(=O)[C@@]2(C)[C@H]1c1ccccc1,-62*,nt,1,?,18µM*,nt
O=S(=O)(Nc1ccc(C(F)(F)F)cc1)c1cnc[nH]1,12,41%,2,18µM*,23µM*,-2%
COC(=O)CCSc1nnc(-c2nn(Cc3ccccc3)c(=O)c3ccccc23)o1,nt,nt,-4,nt,nt,nt
COCCn1c(=O)c(-c2cccs2)nc2cnc(N3CCNCC3)nc21,nt,-34%,nt,?,?,0%
Cc1ccc(NS(=O)(=O)c2ccc(C(=O)N(C)Cc3ccccc3)cc2)cc1C,nt,nt,10,nt,nt,nt
CC(N)c1csc(Nc2nncc3ccccc23)n1 (stereo not drawn),-70*,nt,-5,?,?,nt
c1csc(Cn2c(-c3cccs3)nc3ccccc32)c1,-19,?,-2,?,-17%,?
Cc1onc(-c2ccccc2)c1C(=O)OCC(=O)N(C)c1c(N)n(Cc2ccccc2)c(=O)[nH]c1=O,-1,nt,-3,-19%,-1%,nt
Cc1cccc(N2CCN(CC(=O)Nc3ccc(S(=O)(=O)N4CCOCC4)cc3)CC2)c1C,-6,31%,0,15µM*,9.2µM*,?
CC(C)(C)OC(=O)NCCCC[C@H](NC(=O)c1nc[nH]c1C(=O)N[C@@H](CCCCNC(=O)OC(C)(C)C)C(=O)OC(C)(C)C)C(=O)OC(C)(C)C,-24,?,0,15µM*,23µM*,-9%
Cc1cccc(OCCOC(=O)c2c(-c3ccccc3)noc2C)c1,33,?,-3,?,23µM*,-11%
CSc1nc2ncc(C#N)cn2n1,5,-43%,-12,4%,-16%,-9%
O=C(CN1CCCC1)Nc1cc(C(F)(F)F)ccc1Cl,30,8%,-2,4%,-4%,-3%
SMILES,IL1B secr inh,RORgamma inh,LDHA inh,TDP1 cell CPT,DT40 TDP1 no CPT,Gal4-VP16 FLuc
COc1ccc(C(=O)/C=C/c2ccc(F)c(F)c2)cc1CSCC(=O)O,nt,nt,-4,nt,nt,nt
Cc1ccc(-c2cc(C(=O)N/N=C/c3cccnc3)n[nH]2)o1,-14,-9%,-2,-1%,-29%,-23%
N#CC[n+]1cccc(-c2ccccc2)c1,nt,nt,3,nt,nt,nt
CC(=O)c1c(C)oc2ccc(N(C(=O)Oc3ccccc3)S(=O)(=O)c3ccc(Br)cc3)cc12,nt,nt,-5,-8%,22%,nt
Cc1nn(-c2ccccc2)c(N)c1N=Nc1cccc(S(=O)(=O)N2CCOCC2)c1,-56*,-10%,-3,?,16µM*,-12%
CCN(CC)CC12CC3CCC(CC(C3)C1)C2,nt,nt,1,nt,nt,nt
COCCNC(=O)CCc1c(C)nc2c(c(C)nn2-c2ccc(C)cc2)c1C,-3,8%,-15,?,18µM*,-3%
CCOC(=O)C1(Cc2ccccc2C)CCCN(C(=O)c2ccc3nccnc3c2)C1 (stereo not drawn),-6,21%,-10,?,21µM*,7%
COc1cccc2nccc(/C=C/c3ccc(N(C)C)cc3)c12,nt,nt,3,32µM*,13µM*,nt
N#Cc1c(SCC(=O)Nc2ccccc2)nc(N2CCCC2)c2c1CCCC2,nt,nt,1,nt,nt,nt
COc1ccc(S(=O)(=O)c2cn(Cc3ccccc3)c3cc(N4CCCC4)c(F)cc3c2=O)cc1,nt,nt,2,?,5.2µM*,nt
Cc1ccc(NC(=S)Nc2ccc(F)cc2)c(C)c1,-59*,11µM*,-11,-11%,-24%,?
CCOc1ccccc1CNC(=O)c1ccc(CS(=O)c2ccc(OC)cc2)o1 (stereo not drawn),nt,nt,10,nt,nt,nt
CCCCn1c(SCc2c(C)noc2C)nc2cc(S(N)(=O)=O)ccc21,?,-44%,-4,13µM*,?,4%
CC1=C(C(=O)Nc2ccc(C)cc2)C(c2ccccc2Cl)n2nnnc2N1 (stereo not drawn),nt,nt,-4,-17%,-14%,nt
N=C(N)S/C=C\C(=O)O,nt,32µM*,nt,16µM*,16µM*,32µM*
FC(F)Sc1ccc(-n2cc(-c3ccccc3)[n+]3c2CCC3)cc1,0,7%,-16,5.8µM*,4.1µM*,?
Cc1ccc(C)c(N2CCN(C(=O)c3cccc(-n4c(C)nc5cccnc54)c3)CC2)c1,nt,nt,-7,7.3µM*,13µM*,nt
CC(C)(C)N=Cc1cc(Br)ccc1O,nt,nt,-3,nt,nt,nt
O=C(Nc1cc(Cl)cc(Cl)c1)Nc1cnccn1,0,7%,-1,?,16µM*,-6%
O=C(CCCOc1ccccc1)Nc1ccc(Cl)c(S(=O)(=O)N2CCOCC2)c1,?,nt,-5,18µM*,16µM*,nt

# Screening results (PubChem BioAssay)
